Screening results deposited in PubChem by Sanford-Burnham Center for Chemical Genomics.
CYP2C9 inh: blockers of cytochrome P450 2C9 activity – biochemical, luminescence, ADME assay, primary screen; CYP2C9 Supersomes, luciferin-H conversion; hit rate 20% among 96,000; inhibition, % at 5 µM;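 active = blocking of liver enzyme CYP2C9 beyond about 50% at 5 µM, limit read from the data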
Target sequence (P11712 whole entry, looked up): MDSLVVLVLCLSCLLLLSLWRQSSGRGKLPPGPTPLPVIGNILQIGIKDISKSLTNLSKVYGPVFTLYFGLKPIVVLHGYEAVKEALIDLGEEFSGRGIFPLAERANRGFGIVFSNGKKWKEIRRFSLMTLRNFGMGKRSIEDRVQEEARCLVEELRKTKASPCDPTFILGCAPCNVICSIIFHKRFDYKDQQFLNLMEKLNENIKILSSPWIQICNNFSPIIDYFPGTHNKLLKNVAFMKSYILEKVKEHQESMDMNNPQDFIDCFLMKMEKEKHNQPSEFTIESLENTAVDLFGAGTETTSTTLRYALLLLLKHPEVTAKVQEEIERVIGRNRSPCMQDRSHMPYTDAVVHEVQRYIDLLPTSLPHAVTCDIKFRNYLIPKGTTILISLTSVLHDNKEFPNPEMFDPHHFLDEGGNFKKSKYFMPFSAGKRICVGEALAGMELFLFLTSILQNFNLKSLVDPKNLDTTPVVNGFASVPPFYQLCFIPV
CYP2C19 inh: blockers of cytochrome P450 2C19 activity – biochemical, luminescence, ADME assay, primary screen; P33261; inhibition, % at 5 µM; CYP2C19 Supersomes, luciferin-H EGE luminescence, 30 min; hit rate 21% among 96,000;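 active = CYP2C19 inhibition above a set limit at 5 µM in the primary screen, cut at about 50% in these data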;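 also: plate controls were negative control wells for no effect and 2.5 mM tranylcypromine positive control for full effect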
CYP2C9 activ: human CYP2C9 activators, primary screen, biochemical, luminescence | activation factor at 5 µM | hit rate 1.4% among 96,000 | AID 1024, 2008 | Cytochrome P450 2C9 (Homo sapiens), P11712 | recombinant CYP2C9, luciferin-H conversion; active compounds read high; factor 1 = untreated enzyme, 0 = blocked;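 active = activation factor of 2 or more for CYP2C9 at a 5 µM dose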;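 also: 0 = sulfaphenazole-blocked wells and 1 = vehicle-only wells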
CYP2C19 act: human CYP2C19 activators, primary screen, biochemical, luminescence | Cytochrome P450 2C19 (Homo sapiens), P33261 | recombinant CYP2C19, luciferin-H EGE luminescence; active compounds read high; 0 = fully inhibited enzyme, 1 = untreated enzyme | activation factor at 5 µM | 96,000 tested, under 10 active;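 active = activation factor of at least 2 at 5 µM in the primary screen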;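 also: 0 = wells with 2.5 mM tranylcypromine and 1 = vehicle-only wells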
* = called active by the depositor. The list is not random: actives were taken first. Their share in the collection is about 31%.

SMILES	CYP2C9 inh	CYP2C19 inh	CYP2C9 activ	CYP2C19 act
Cc1ccc(C(=O)Nc2sc(C)c(-c3ccccc3)c2C(N)=O)cc1[N+](=O)[O-]	40	9	0.6	0.9
CCOC(=O)c1[nH]c(C)c(C(=O)OC(C)C(=O)Nc2ncc(Cl)cc2Cl)c1C (stereo not drawn)	40	24	0.6	0.8
O=C(CSc1ccc2c(c1)OCCO2)NCCN1C(=O)CSC1=O	19	44	0.8	0.6
CCCCCCc1cc2cc(-c3nnc(-c4ccccc4O)o3)c(=O)oc2cc1O	90*	14	0.1	0.9
COc1ccc(C)cc1-n1nnnc1SCC(=O)c1ccc2c(c1)OCCO2	-17	-3	1.2	1
COc1ccc(CC(=O)Nc2ccc(C(=O)NCC(C)C)cc2)cc1	3	17	1	0.8
COc1ccc(C2=Nn3c(nnc3-c3ccccc3OC)SC2)cc1OC	53*	65*	0.5	0.4
FC(F)(F)c1nc(N2CCCC2)ncc1-c1nnnn1-c1ccccc1	52*	82*	0.5	0.2
CN1CCN(CCCNC(=O)c2ccc3c(c2)N(Cc2ccccc2)CCS3)CC1	0	-8	1	1.1
COc1ccc(-n2c(Cc3cccn3C)nnc2SCC(=O)Nc2cccc(OC)c2)cc1	44	25	0.6	0.7
CCC(C)(C)NC(=O)C(OC(=O)c1ccco1)c1ccccc1OC (stereo not drawn)	38	64*	0.6	0.4
CCOC(=O)CSc1nc(N)c(C#N)c(-c2ccc(OC)cc2)c1C#N	45	60*	0.5	0.4
c1ccc2[nH]c(SCc3ccc(-c4nnco4)cc3)nc2c1	95*	99*	0.1	0
Cn1c(=O)c2c(-c3ccccc3)n(N3CCOCC3)cc2n(C)c1=O	55*	-3	0.4	1
O=C(NCc1ccccc1)NC(=O)c1ccncc1	82*	95*	0.2	0
COc1ccc(/C=N/NC(=O)c2cc(C34CC5CC(CC(C5)C3)C4)[nH]n2)cc1O	59*	40	0.4	0.6
CC1(C)CC2CC(C)(CN2S(=O)(=O)c2ccc(C(=O)Nc3ccc(Cl)c(S(=O)(=O)N4CCOCC4)c3)cc2)C1 (stereo not drawn)	62*	47	0.4	0.5
O=C1c2ccccc2-c2c1nc1c([n+]2[O-])CCCC1	-21	-19	1.2	1.2
CC(=O)N1CCN(c2ccccc2NC(=O)COc2ccc(Cl)cc2Cl)CC1	46	78*	0.5	0.2
CCOc1cc(C=C(C(=O)OC)C(=O)OC)ccc1OCc1ccc([N+](=O)[O-])cc1	39	22	0.6	0.8
Cc1cc(/C=C(\C#N)C(=O)NCC2CCCO2)c(C)n1-c1ccc(Cl)cc1 (stereo not drawn)	23	49	0.8	0.5
COC(=O)COc1ccc(S(=O)(=O)N2CCc3ccccc3C2)cc1	-95	66*	2*	0.3
COC(=O)c1ccc(CSc2nnc3ccccn23)o1	7	52*	0.9	0.5
CN(c1ccc(OCC(=O)N2CCCCC2)cc1)S(=O)(=O)c1cccs1	69*	47	0.3	0.5
Cc1nn(C)cc1C(C(=O)NC1CCCCC1)N(C(=O)Cn1nnc2ccccc21)c1ccc(F)cc1 (stereo not drawn)	0	12	1	0.9
SMILES	CYP2C9 inh	CYP2C19 inh	CYP2C9 activ	CYP2C19 act
CCCN(CCC)C(=O)CSc1nc2ccsc2c(=O)n1NC(=O)c1ccccc1	66*	-13	0.3	1.1
CCn1c(C(C)NC(=O)c2ccc(OC)c(OC)c2)nc2ccccc21 (stereo not drawn)	13	22	0.9	0.8
COc1ccc(-n2c(C)nc3cc(C(=O)NCCN4CCOCC4)ccc32)cc1	27	16	0.7	0.8
O=C(Cn1[nH]c(=O)c2ccccc2c1=O)N1CC=C(c2ccccc2)CC1	67*	81*	0.3	0.2
COCCSc1ccccc1C(=O)NCCCn1ccnc1	33	68*	0.7	0.3
COc1ccc(-c2nnc(SCCC(=O)O)n2-c2ccccc2)cc1OC	10	0	0.9	1
COc1ccc(C(C(=O)NC2CCCCC2)N(C(=O)c2sc(C)nc2C)c2ccccc2C)cc1 (stereo not drawn)	-7	16	1.1	0.8
